Laboratory results taken from PubChem BioAssay (EPA / NIEHS).
Where a structure was tested more than once in an assay, its records may differ in their call. The source made the active and inactive calls. The calls were made as follows: active = hit-call score of the fitted dose curve at least 0.9, where 1 is the maximum; inactive = score below 0.9.

Key:
[1] = CCTE_Shafer_MEA_acute_per_burst_spike_number_mean: CCTE's Neural Acute Assay for Average Number of Spikes Per Burst, Shafer Lab (AID 2284015);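 also: hits are decreases in mean spikes per burst versus baseline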
Summary of the method: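 Rat primary cortical neurons on 48-well MEAs (DIV 13 or 15) were treated with 0.03-40 uM compound at 37 C. Mean spikes per burst over 40 min were recorded before and after exposure and expressed as percent change from baseline, relative to DMSO.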

[2] = CCTE_Shafer_MEA_acute_interburst_interval_mean: CCTE's Neural Acute Assay for Mean Interburst Interval, Shafer Lab (AID 2284016);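 also: percent change of mean interburst interval versus each well's own pre-dose baseline; curves fitted for decrease in interburst interval relative to DMSO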
Summary of the method: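 Rat primary cortical neurons on 48-well MEAs at DIV 13 or 15 were exposed acutely to 0.03-40 uM. Spikes detected at 8x rms noise, 37 C. Mean interburst interval from 40 min recordings expressed as percent change from 40 min pre-treatment baseline.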

[3] = CCTE_Shafer_MEA_acute_burst_percentage_mean: CCTE's Neural Acute Assay for Percentage of Spikes in a Burst, Shafer Lab (AID 2284017);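 as to AC50: curve fitted for loss of signal so potency reflects decreased burst percentage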
Summary of the method: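 Primary rat cortical neurons on 48-well MEA plates, treated on DIV 13 or 15 at 0.03-40 uM. Spikes detected at 8x rms noise at 37C; percent change from 40-min baseline to 40-min post-dose recording, fitted versus DMSO.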

[4] = CCTE_Shafer_MEA_acute_burst_percentage_std: CCTE's Neural Acute Assay for Standard Deviation of Burst Percentage, Shafer Lab (AID 2284018);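 also: fitted in the negative direction so actives lower burst percentage SD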
Summary of the method: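 Primary rat cortical neurons on 16-electrode MEA wells were recorded 40 min at baseline (DIV 13 or 15), then 40 min after compound (0.03-40 uM), at 37 C. Well value is SD across electrodes of spikes-in-bursts/total spikes; endpoint is percent change, DMSO-referenced.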

[5] = CCTE_Shafer_MEA_acute_per_network_burst_spike_number_mean: CCTE's Neural Acute Assay for Average Number of Spikes in a Network Burst, Shafer Lab (AID 2284019);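 as to AC50: curve fitted for loss of signal so actives reduce spikes per network burst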
Summary of the method: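 Primary rat cortical neurons on 16-electrode MEA wells, DIV 13 or 15, 37 C; 40-min baseline then 40-min recording with compound (0.03-40 uM). Spikes per network burst (total spikes/number of bursts) expressed as percent change from baseline, DMSO reference.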

[6] = CCTE_Shafer_MEA_acute_per_network_burst_spike_number_std: CCTE's Neural Acute Assay for Standard Deviation of Number of Spikes in a Network Burst, Shafer Lab (AID 2284020);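 also: fitted for decrease in spike-number SD versus DMSO so actives lower it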
Summary of the method: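 Primary rat cortical neurons on 48-well MEAs (16 electrodes/well) recorded at DIV 13 or 15: 40-min baseline, then 40 min with compound (0.03-40 uM), 37 C. Value is percent change in SD of spikes per network burst, relative to DMSO.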

[7] = CCTE_Shafer_MEA_acute_per_network_burst_electrodes_number_mean: CCTE's Neural Acute Assay for Mean Number of Electrodes in a Network Burst, Shafer Lab (AID 2284021);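 also: curves fitted for decreases only so hits reduce electrodes per burst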
Summary of the method: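 Percent change from baseline was computed as mean electrode count per network burst, comparing 40 min recordings before and during compound (0.03-40 uM) exposure. Cultures were rat cortical neurons at DIV 13 or 15, recorded on MEAs at 37 C with an adaptive 8x rms threshold.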

[8] = CCTE_Shafer_MEA_acute_network_burst_percentage: CCTE's Neural Acute Assay for Percentage of Network Bursts, Shafer Lab (AID 2284022);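 also: curves fitted for loss so actives lower network burst percentage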
Summary of the method: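 Network burst percentage (spikes in network bursts divided by total spikes) recorded at 37 C over 40 min baseline and 40 min after compound, 0.03-40 uM, in rat cortical cultures at DIV 13 or 15. Analysed as percent change from baseline versus DMSO.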

[9] = CCTE_Shafer_MEA_acute_cross_correlation_HWHM: CCTE's Neural Acute Assay for Cross Correlation at Half Width at Half Maximum, Shafer Lab (AID 2284026);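 also: percent change per well from pre-dose baseline in spike cross-correlogram half width; hits are a decrease in cross-correlogram half width relative to DMSO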
Summary of the method: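 Per-well percent change in cross-correlogram half width at half maximum, derived from 40-min recordings before and after compound (0.03-40 uM) at 37 C. Cultures were rat cortical neurons, DIV 13 or 15, with adaptive spike detection at 8x rms.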

[10] = CCTE_Shafer_MEA_acute_synchrony_index: CCTE's Neural Acute Assay for Synchrony, Shafer Lab (AID 2284027);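 also: network synchrony index of spontaneous spiking in primary rat cortical neurons on MEAs; fitted for loss of signal so actives lower synchrony relative to DMSO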
Summary of the method: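 Spontaneous firing of mature rat cortical networks is captured extracellularly on microelectrode arrays at 37 C, with wells needing ≥10 active electrodes. Each compound (0.03-40 uM) is judged by the change in synchrony index from baseline over 40 min.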

Measured: AC50

O=P(OC(CCl)CCl)(OC(CCl)CCl)OC(CCl)CCl
active: [2] 24 µM | [3] 23.1 µM | [4] 31.6 µM | [9] 23.5 µM | [10] 23 µM
inactive: [1] | [2] | [3] | [4] | [5] | [6] | [7] | [8] | [9] | [10]

CC[C@H]1OC(=O)[C@H](C)[C@@H](O[C@H]2C[C@@](C)(OC)[C@@H](O)[C@H](C)O2)[C@H](C)[C@@H](O[C@@H]2O[C@H](C)C[C@H](N(C)C)[C@H]2O)[C@](C)(O)C[C@@H](C)C(=O)[C@H](C)[C@@H](O)[C@]1(C)O
inactive: all assays above

O=C(O)c1cc(N=Nc2ccc(S(=O)(=O)Nc3ccccn3)cc2)ccc1O
inactive: all assays above

CCC(C)(C)C(=O)O[C@H]1C[C@@H](C)C=C2C=C[C@H](C)[C@H](CC[C@@H]3C[C@@H](O)CC(=O)O3)[C@H]21
inactive: all assays above

CC(C)=CCCC(C)=CC=O
inactive: all assays above

On1ccccc1=S
inactive: all assays above

CCCCCCc1ccc(O)cc1O
inactive: [8]
active: [1] 20 µM | [2] 30.1 µM | [3] 15 µM | [4] 27.8 µM | [5] 6.93 µM | [6] 15.9 µM | [7] 8.5 µM | [9] 20 µM | [10] 6.73 µM

CC[C@H]1CC[C@H](NCc2cc3c(cc2OC)[C@H]2C[C@H]2C(=O)N3C)[C@H](c2ccccc2)N1
active: [2] 7.83 µM | [3] 30.9 µM | [9] 20 µM
inactive: all other assays above

Cn1cnc([N+](=O)[O-])c1Sc1ncnc2nc[nH]c12
inactive: all assays above

COc1cccc(-c2ccc(/C=C\CN3CCCCCC3)cc2Cl)c1
active: [3] 1.34 µM | [5] 3.94 µM
inactive: all other assays above

CCCN(C1CCN(C(=O)C2CCNCC2)CC1)[C@@H]1CCc2ccc(OC)cc2C1
active: [3] 11.3 µM | [4] 33.1 µM | [7] 5 µM | [8] 7.55 µM | [10] 17.7 µM
inactive: all other assays above

O=C(O)CCN(C1(C(=O)NO)CCCC1)S(=O)(=O)c1ccc(Oc2ccc(F)cc2)cc1
inactive: all assays above

Cc1[nH]cnc1C[C@H]1CCc2c(C)c3ccccc3n2C1=O
active: [3] 9 µM | [7] 17.8 µM | [8] 24.2 µM | [9] 30.7 µM | [10] 8.89 µM
inactive: all other assays above

COc1ccc2sc(C(=O)Nc3nnn[nH]3)c(OC(C)C)c2c1
inactive: all assays above

CCOC(=O)c1ccc(C2CCC(NC[C@H](O)COc3ccc(O)c(NS(C)(=O)=O)c3)CC2)cc1 (some centres undefined)
active: [3] 30.2 µM | [10] 28.8 µM
inactive: all other assays above

Cn1c(=O)c2c(ncn2C)n(C)c1=O
active: [1] 31.8 µM | [4] 20 µM
inactive: all other assays above

CCCCCCCCCCCCc1ccccc1
not listed: [2]
inactive: all other assays above

CCCCC(CC)COC(=O)CCCCCCCCC(=O)OCC(CC)CCCC (centres undefined)
inactive: all assays above
